Many of the other results were omitted from the sample, so hits are more common in it than they were.
IL1B secr inh: qHTS for Inhibitors of Inflammasome Signaling: IL-1-beta AlphaLISA Primary Screen | actives 4.7% (n = 360,000) | activity change, % at 57.5 µM | THP-1 LPS/ATP IL-1B secretion, AlphaLISA, 16 h; active compounds read low; in the data active = activity change below about -50%; inconclusive = mostly about -30% to -49%
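THP-1 cells pretreated 1 hr with compounds (up to 57.5 uM final), then stimulated with LPS (250 ng/mL final) plus ATP (1.25 mM final); secreted IL-1B measured by AlphaLISA after 16 hr, decreased signal indicating inhibition.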
ALOX12 inh: Primary qHTS assay for inhibitors of human arachidonate 12S-lipoxygenase (ALOX12): Round 2. Polyunsaturated fatty acid lipoxygenase ALOX12 (Homo sapiens), P18054. purified 12hLO, xylenol orange hydroperoxide absorbance. Potency, µM (top dose mostly 108 µM), for the others: at the top dose activity change, negative = inhibition, actives largely listed as inhibitors. actives 1.1% (n = 580,000). AID 1671190, 2021; note: potency is the fitted concentration of half-maximal effect
Target sequence (P18054 whole entry, looked up): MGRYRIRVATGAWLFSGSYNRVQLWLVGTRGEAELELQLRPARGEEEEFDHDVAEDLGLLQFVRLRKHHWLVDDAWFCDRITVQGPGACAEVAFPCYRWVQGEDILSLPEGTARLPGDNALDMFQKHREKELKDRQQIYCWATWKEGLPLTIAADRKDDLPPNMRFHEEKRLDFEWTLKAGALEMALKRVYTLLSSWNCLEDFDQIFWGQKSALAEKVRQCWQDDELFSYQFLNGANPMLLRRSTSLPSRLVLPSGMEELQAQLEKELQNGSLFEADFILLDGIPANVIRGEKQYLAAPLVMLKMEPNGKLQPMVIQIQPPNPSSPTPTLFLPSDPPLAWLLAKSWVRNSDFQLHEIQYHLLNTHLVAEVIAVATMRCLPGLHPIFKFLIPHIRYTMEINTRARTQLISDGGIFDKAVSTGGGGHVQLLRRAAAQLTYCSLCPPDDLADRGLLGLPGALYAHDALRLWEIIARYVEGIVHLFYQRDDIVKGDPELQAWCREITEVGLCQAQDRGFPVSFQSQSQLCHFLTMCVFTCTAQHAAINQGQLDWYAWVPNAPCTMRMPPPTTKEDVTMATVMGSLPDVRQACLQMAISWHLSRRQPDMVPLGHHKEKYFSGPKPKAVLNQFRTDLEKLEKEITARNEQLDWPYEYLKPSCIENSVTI
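Hydroperoxide product was detected by ferrous iron/xylenol orange as the 573 to 405 nm absorbance ratio. Arachidonic acid at 40 uM (final) was turned over for 30 min at room temperature by 150 nM human 12hLO, pH 7.0 Hepes buffer, after 15 min compound preincubation.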
HT1080NT lethal: qHTS for induction of synthetic lethality in tumor cells producing 2HG: qHTS for the HT-1080-NT fibrosarcoma cell line. actives 1.6% (n = 360,000). Potency, µM (highest dose often 46.1 µM), inactives show top-dose activity, negative = less viability, most hits filed as cytotoxic. HT-1080-NT fibrosarcoma viability, CellTiter-Glo ATP luminescence, 48 h;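 note: NT is the 2HG producing partner of a matched IDH1 knockdown line; potency is the fitted concentration of half-maximal effect; 0% = DMSO-treated cells and -100% = media-only wells without cells; nearly all actives have a fitted effect of over 55% in size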
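Compounds were tested in concentration-response format on HT-1080-NT cells for 48 hours at 37 degrees C. Cell viability came from CellTiter-Glo luminescence; curves were classified by r2, response magnitude and activity.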
HT1080 IDH1KD tx: qHTS for induction of synthetic lethality in tumor cells producing 2HG: qHTS for the HT-1080-IDH1KD cell line; actives 2% (n = 360,000); HT-1080 IDH1 knockdown viability, ATP luminescence, 48 h; Potency, µM (series often up to 46.1 µM), for inactives: at the highest dose activity, negative = toxicity, usual class: cytotoxic;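 note: potency is the fitted concentration of half-maximal effect; 0% = DMSO wells and -100% = cell-free medium wells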
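Knockdown cells (IDH1KD HT-1080) received compounds 2 h after plating at 750 cells/well and were kept 48 h at 37 °C in 5% FBS RPMI. A CellTiter-Glo luminescence read gave % activity for curve fitting.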
DT40 TDP1 CPT: qHTS for Inhibitors of human tyrosyl-DNA phosphodiesterase 1 (TDP1): qHTS in cells in presence of CPT | Potency, µM (highest dose often 46.2 µM), for the others: top-dose activity change, negative = growth inhibition, usual class: inhibitors | actives 12% (n = 420,000) | chicken DT40 Tdp1-/-;hTDP1 cells + 20 nM CPT, ATP luminescence, 48 h; note: potency is the fitted concentration of half-maximal effect; nearly all actives have a fitted effect of over 55% in size
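Chicken DT40 Tdp1-/- cells complemented with human TDP1, 400 cells/well, exposed to compounds plus 20 nM camptothecin for at least 48 h at 37 C; viability read as ATP content by CellTiter-Glo luminescence.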
TDP1 cell noCPT: qHTS for Inhibitors of human tyrosyl-DNA phosphodiesterase 1 (TDP1): qHTS in cells in absence of CPT; Potency, µM (series often up to 46.2 µM), without a hit: at the top dose activity change, negative = growth inhibition, most hits filed as inhibitors; DT40 Tdp1-/- hTDP1 cells, no CPT, ATP luminescence, 48 h; actives 15% (n = 420,000); note: potency is the fitted concentration of half-maximal effect; nearly all actives have a fitted effect of over 55% in size
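Chicken DT40 Tdp1-/- cells complemented with human TDP1, screened without camptothecin (DMSO vehicle only), 400 cells/well. Compounds pin-transferred, cells incubated at 37 °C for at least 48 hr. Growth read as ATP-dependent luminescence (CellTiter-Glo, 30 min at RT).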
The depositor's hits bear a star; ? = inconclusive; . = not tested or not shown; ! = a repeat was not active; [ ] = remark or other dose. Unless noted, calls come from the whole dose curve; as a rule, active = well fitted curve in the direction sought with a large enough effect; inconclusive = small, poorly fitted or top-dose-only effect, or another doubt; inactive = no such curve, though single readings can be large; an effect the other way counts as inactive or inconclusive. Unless noted, % is set by controls: 0 for no effect and ±100 for the full control effect.

SMILES | IL1B secr inh | ALOX12 inh | HT1080NT lethal | HT1080 IDH1KD tx | DT40 TDP1 CPT | TDP1 cell noCPT
Oc1ccc(-c2csc(Nc3ccccn3)n2)cc1O | ? | 20µM* | -21% | -23% | 5.2µM* | 2.6µM*
COc1ccc(CCC(=O)N2c3ccccc3N=C(c3ccc(C(F)(F)F)cc3)C2C(=O)NC(C)C)cc1 (stereo not drawn) | 50 | -10% | ? | ? | 23µM* | ?
COc1cccc(CC(=O)N2CCCN(C(=O)C3CC3)c3ccccc32)c1 | . | -8% | . | . | . | .
O=C(N[C@H]1CCOC[C@H]1C1CCOCC1)c1ccc2c(c1)ncn2CCO | . | 6% | . | . | . | .
CC(C(=O)Nc1ccc(F)cc1)n1nnc2sc(-c3ccccc3)cc2c1=O (stereo not drawn) | . | 32µM* | . | . | . | .
O=S(=O)(c1ccccc1Cl)N1CCN(c2nc(-c3cccs3)nc3ccccc23)CC1 | . | . | 29% | 8% | 7.9µM* | 10µM*
CC(/C=N\N1CCN(Cc2ccc(C)cc2)CC1)=C\c1ccccc1 | 11 | -2% | -10% | -1% | -10% | -23%
COc1ccc(/C=C2\SC(=O)N(CC(=O)NNC(=O)c3ccccc3O)C2=O)cc1OC | -18 | -12% | -30% | ? | -5% | ?
Cc1nn(C)c(C)c1CN(Cc1cnc(N2CCCCC2)nc1)C1CC1 | . | 7% | . | . | . | .
CCc1ccc(S(=O)(=O)c2nnn3c2nc(NC2CCCC2)c2sccc23)cc1 | . | -7% | . | . | 23µM* | ?
O=C(NC(c1ccc(Cl)cc1)c1cnccn1)C1CCN(CCCc2ccccc2)CC1 (stereo not drawn) | ? | . | ? | ? | 23µM* | ?
CC1(CCCCN2CCOCC2)COc2ccc(C(=O)NCc3ccccc3)cc2N1 (stereo not drawn) | . | -2%[176 µM] | . | . | . | .
Cc1nc2c3c(C)c(C)n(Cc4ccncc4)c3ncn2n1 | . | 12% | . | . | . | .
CCOC(=O)c1[nH]c2ccccc2c1NC(=O)CCN1CCC(C(N)=O)CC1 | . | -7% | . | . | . | .
Cc1cc(C)c(C(=O)/C=C/C=C/c2ccccc2)c(=O)[nH]1 | -79* | ? | -3% | -3% | -23% | -28%
CCOc1ccccc1NC(=S)N(CCCN1CCOCC1)Cc1cn(C)c2ccccc12 | -11 | -12% | -5% | -8% | 16µM* | ?
COc1cc(/C=C(/C#N)C(=O)Nc2cccc3ncccc23)ccc1OCC(C)C | . | -11% | . | . | . | .
O=S(=O)(c1ccc(F)cc1F)N1CCN(c2nc(-c3cccs3)nc3ccccc23)CC1 | . | . | 6% | 16% | ? | ?
CC1(C)C(c2ccccc2)=[N+]([O-])C(c2ccc(Cl)cc2Cl)N1O (stereo not drawn) | . | -19% | . | . | . | .
COc1ccc(NS(=O)(=O)c2cccc3cccnc23)cc1 | -29 | -16% | 13% | 0% | -21% | -17%
COc1cccc(-c2cc(C(F)(F)F)n3nc(-c4ccc(C)cc4)cc3n2)c1 | . | -28% | . | . | -22% | -15%
COc1ccc(OC)c(Nc2nc(N)c([N+](=O)[O-])c(NC3CCCCC3)n2)c1 | 14 | -6% | 21% | 10% | 8.2µM* | ?
COCCCN(CCC(=O)NCCC(C)C)C(=O)c1ccoc1 | . | 52% | . | . | . | .
C#CCOCCOCCOCCNc1nc(N2CCN(C(=O)Cn3cc(CCO)nn3)CC2)nc(N2CCN(C(=O)[C@H](CCCCN)n3cc(CC(C)O)nn3)CC2)n1 (stereo partly drawn) | 36 | ? | 9% | 5% | 4% | 15%
COc1cc2c(c3oc(-c4ccccc4)cc(=O)c13)C=CC(C)(C)O2 | 16 | ? | -1% | 9% | 16µM* | 26µM*
